Hits are enriched below; roughly 21% of the tested compounds scored in any of these assays.
Pf growth 96h = P. falciparum growth inhibition at 96 hours. Potency, µM (doses to about 28.7 µM), inactives show top-dose activity change, negative = inhibition, usual class: inhibitors. actives 6.9% (n = 320,000). P. falciparum luciferase reporter growth, 96 h; active = well fitted inhibition curve with a large enough effect; inconclusive = small, poorly fitted or top-dose-only effect, or another doubt; inactive = no such curve, though single readings can be large or run the other way; note: potency is the fitted concentration of half-maximal effect; % is set by controls: 0 for no effect and ±100 for the full control effect
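Two-generation exposure (96 h) targets delayed-death phenotype. Reporter parasites carrying integrated firefly luciferase, in red cells at 2% hematocrit and 0.05% parasitemia final, kept at 37 C, 5% CO2; luminescence loss indicates inhibition.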
Pf growth 48h = inhibits P. falciparum growth in the first generation, 48 h; P. falciparum luciferase growth in erythrocytes, 48 h; Potency, µM (highest dose often 28.7 µM), for the others: at the top dose activity change, negative = inhibition, most hits filed as inhibitors; actives 5.9% (n = 310,000); active = well fitted inhibition curve with a large enough effect; inconclusive = small, poorly fitted or top-dose-only effect, or another doubt; inactive = no such curve, though single readings can be large or run the other way; note: potency is the fitted concentration of half-maximal effect; % is set by controls: 0 for no effect and ±100 for the full control effect
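Erythrocytes infected with P. falciparum carrying an integrated firefly luciferase reporter (2% hematocrit, 0.1% parasitemia final) were exposed to compounds in RPMI 1640 with 0.5% Albumax at 37 C, 5% CO2. Growth inhibition was scored as reduced luminescence.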
NS1 inh = blocks influenza NS1 protein function | actives 0.4% (n = 270,000) | Potency, µM (highest dose often 46.1 µM), for the others: at the highest dose activity, positive = more growth; note: potency is the fitted concentration of half-maximal effect; actives are rising curves; nearly all actives have a fitted effect of over 50% in size
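Read-out: OD600 growth recovery of NS1-expressing budding yeast. Cells grown overnight at 30C in -URA glucose medium, washed, resuspended and diluted 1:100 in 2% galactose assay medium, pH 6.0. Same strain lacking NS1 served as positive control.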
Cycloheximide cs = counter-screen for Shiga toxin inhibitors: cycloheximide protein synthesis inhibition; cell reporter, cycloheximide protein synthesis inhibition counterscreen; max response, %; actives 12% (n = 300,000); in the data active = max response mostly above about 13%, no sharp cut-off; inactive = mostly below about 14%; note: read at 38.3 µM for the half of the compounds with a filed dose; 0% is about no effect
Shiga toxin inh = inhibitors of Shiga toxin in Vero cells; Vero cells, Shiga toxin protein synthesis inhibition reporter; inhibition, % at 38.7 µM; actives 9.2% (n = 290,000); in the data active = inhibition mostly above about 28%, no sharp cut-off; inactive = mostly below about 43%; note: 0% is about no effect
SARS PLpro yeast = SARS-CoV PLP inhibition in yeast. AID 485353. Potency, µM (top dose mostly 32.9 µM), for the others: at the top dose activity, positive = growth rescue, hits mostly activators. S. cerevisiae expressing SARS-CoV PLpro, growth rescue. actives 0.19% (n = 330,000); note: potency is the fitted concentration of half-maximal effect; 0% is about no effect; nearly all actives have a fitted effect of over 55% in size
* = called active by the depositor; ? = inconclusive; . = no result shown; + = active, no number; [ ] = dose if it differs, or a comment. Unless noted, calls come from the whole dose curve.

SMILES | Pf growth 96h | Pf growth 48h | NS1 inh | Cycloheximide cs | Shiga toxin inh | SARS PLpro yeast
COc1ccc2c(c1)/C(=C/c1cnc[nH]1)C(=O)N2 | 5.2µM* | ? | -103% | -1 | 9 | -16%
Cc1nnc(SCC(=O)Nc2sccc2C#N)s1 | 1% | 9% | -1% | 14 | -16 | 1%
CCOc1ccc(S(=O)(=O)Nc2cc(SCC(=O)O)c(O)c3ccccc23)cc1 | 1.9µM* | 10µM* | -103% | 15 | 6 | -32%
Clc1ccc(CNc2ccccc2NCc2ccc(Cl)nc2)cn1 | 38% | ? | -2% | 15 | -7 | -2%
O=C1CC(O)(c2ccccc2)C(c2ccccc2)=C1c1ccccc1 (stereo not drawn) | 12µM* | 10µM* | . | -3 | 9 | -25%
CC(c1ccccc1)[n+]1ccccc1 (stereo not drawn) | 12µM* | 9.3µM* | . | . | . | -2%
CC(=O)Nc1ccc(NC(=O)CN(c2ccc(C34CC5CC(CC(C5)C3)C4)cc2)S(C)(=O)=O)cc1 | -17% | 2% | 8% | -3 | 28 | 3%
Cc1[nH][nH]c(=O)c1C(c1ccccc1[N+](=O)[O-])C(C#N)C#N (stereo not drawn) | 13µM* | -5% | . | 2 | 4 | -1%
CC(C)CC(=O)c1c[nH]c(C(=O)N2CCN(Cc3ccccc3)CC2)c1 | ? | 389% | . | -3 | -11 | 0%
CC(C)(C)Cc1nnc(NC(=O)Cc2cccs2)s1 | 46% | 23% | 3% | -3 | -2 | 0%
COc1ccc(CC(=O)O/N=C(\N)Cc2cccc3ccccc23)cc1OC | 278% | 10µM* | 1% | 2 | -3 | -21%
COc1ccc(CNC(=O)CCCn2nc(C)n3c(cc4sccc43)c2=O)cc1 | -13% | 11% | 13% | -8 | -8 | 1%
COC(=O)c1ccc(-c2noc(CN(C)CC3CCCCO3)n2)cc1 (stereo not drawn) | ? | 87% | -4% | 43* | 54 | -2%
COc1ccc(C(=O)c2oc3nc(C)cc(C)c3c2N)cc1 | . | 71% | -12% | 1 | -9 | 6%
Cc1ccc(NC(=O)C2SC(=Nc3ccccc3)C(C(=O)Nc3ccc(Cl)cc3)=C2N)cc1 (stereo not drawn) | ? | ? | 9% | 12 | 25 | 0%
CC(=O)c1ccc(NC(=O)CSc2nnc(-c3ccco3)o2)cc1 | ? | 42% | -5% | 17* | 37 | 0%
CC[N+](C)(CC)CCCCOc1ccc2c(c1)C(=O)c1cc(OCCCC[N+](C)(CC)CC)ccc1-2 | ? | ? | -1% | -1 | 10 | 0%
CCC(C)Nc1nc(-c2ccccn2)nc2ccccc12 (stereo not drawn) | 0.93µM* | . | -3% | -5 | -6 | 0%
CS(=O)(=O)N(CC(=O)N1CCN(Cc2ccc3c(c2)OCO3)CC1)Cc1ccc(Cl)cc1 | 1.9µM* | . | -15% | -2 | -15 | 8%
CC(C)(C)c1ccc(C(=O)NNC(=O)c2ccccc2Br)cc1 | 37% | 30% | 7% | 31* | 31 | 0%
Oc1cccc[c]1[Hg][Cl] | 1.1µM* | 1.1µM* | . | . | . | .
CCOc1ccc(CNc2ccc(S(N)(=O)=O)cc2)cc1 | -36%[5.75 µM] | 16% | 3% | 1 | 2 | 0%
OCC1(Cc2ccccc2)CCN(Cc2cnc(-c3ccc(Cl)cc3)nc2)CC1 | 32% | ? | 2% | 39* | 91* | 0%
FC(F)(F)c1cccc(-c2noc(CN3CCOCC3)n2)c1 | 34% | 12% | -3% | 15 | 8 | 11%
CCOC(=O)C1=C(C)Nc2sc(C(=O)c3ccc(F)cc3)c(N)c2C1c1ccc(C(=O)OC)cc1 (stereo not drawn) | 4.7µM* | 7.4µM* | ? | 5 | 1 | 14%
SMILES | Pf growth 96h | Pf growth 48h | NS1 inh | Cycloheximide cs | Shiga toxin inh | SARS PLpro yeast
Cc1cc(C(=O)CNCc2ccco2)c(C)n1-c1ccc(F)cc1 | 19% | 81% | 2% | 38* | 74* | -9%
CCOC(=O)C1=C(C)NC(SCC(=O)OC)=C(C#N)C1c1ccc(C(=O)OC)cc1 (stereo not drawn) | 37% | ? | -31% | 0 | -10 | 8%
CS(=O)(=O)c1ccc(C(=O)NCCN2C(=O)S/C(=C\c3cccnc3)C2=O)cc1[N+](=O)[O-] | ? | 5.2µM* | 6% | 31* | 8 | 1%
Cc1cc2c(cc1S(=O)(=O)N1CCCC1)n(C)c(=O)c(=O)n2C | 13µM* | -2% | 10% | 1 | -9 | 1%
Cc1nc(CCl)cc(=O)[nH]1 | ? | 5.2µM* | . | 4 | 17 | -2%
Nc1nonc1-n1nnc(C(=O)N/N=C/c2ccc(Br)cc2)c1-c1ccc2c(c1)OCO2 | 0.059µM* | 0.21µM* | 6% | -1 | -4 | 0%
CC(C)CC(c1nnnn1C1CCCC1)N1CCN(c2ccccc2F)CC1 (stereo not drawn) | 38% | 0% | -47% | -3 | -5 | 5%
COc1ccc(-n2c(C)cc(C(=O)CN3CCCCC3)c2C)cc1 | ? | ? | . | 17 | -3 | 0%
CCCCn1c(=O)nc2n(-c3ccc(Cl)cc3)c3ccccc3cc-2c1=O | 13% | -9% | 6% | -2 | 12 | 2%
O=[N+]([O-])c1ccc(C[n+]2ccccc2)cc1 | ? | ? | . | . | . | -2%
NC(=O)C1CCCN1 (stereo not drawn) | 24% | 2% | . | -2 | -16 | 5%
O=C(COc1ccccc1-c1ccccc1)NCc1cccc(Cl)c1 | 13µM* | ? | 4% | 0 | -6 | -49%
O=C(COc1cccc2c1CCN(Cc1ccccc1)C2=O)NCc1ccco1 | -25% | ? | -8% | 10 | 4 | 18%
O=C(COC(=O)/C=C/c1ccccc1)Nc1ccccc1Br | 0% | 13% | 2% | 10 | -9 | -13%
S=C(Nc1ccc(Nc2ccccc2)cc1)N1CCN(c2ncccn2)CC1 | -14% | -6% | 0% | 6 | -7 | 0%
COCCN(C(=O)c1csnn1)C(C(=O)NC(C)(C)C)c1cccc(OC)c1 (stereo not drawn) | . | -5% | -1% | 2 | -4 | 12%
CC(OC(=O)c1c2c(nc3ccccc13)/C(=C\c1ccc3c(c1)OCO3)CCC2)C(=O)Nc1ccc(S(N)(=O)=O)cc1 (stereo not drawn) | ? | ? | 11µM* | 42* | 49* | 20%
CCCN(CCC)CC(O)Cn1c2ccccc2c2ccccc21 (stereo not drawn) | ? | ? | -2% | -4 | -8 | 1%
O=C(CCC(=O)N1CCOc2ccc(Cl)cc21)NCCCN1CCN(Cc2ccccc2)CC1 | 59% | ? | -9% | -1 | -5 | -1%
CC(C)[C@H](NC(=O)N1CC(=O)Nc2ccccc21)C(=O)N[C@@H](Cc1ccccc1)C(=O)O | -1% | 0% | -5% | -2 | -4 | 1%
C=CC[C@H](CC(=O)NCCO)C(=O)N[C@@H](COC(=O)[C@H](CC=C)CC(=O)OC(C)(C)C)Cc1c[nH]c2ccccc12 | . | . | . | . | . | 9%
CN(CC(=O)Nc1ccc(Cl)c(C(F)(F)F)c1)C(=O)/C=C/c1ccco1 | -1% | -7% | 3% | 14 | 37* | -19%
Cc1ccc(Cn2c3ccccc3c3cn[nH]c(=O)c32)cc1 | -1% | -8% | -13% | -1 | 12 | -6%
CSc1cccc(N2CC(C(=O)NCCC3=CCCCC3)CC2=O)c1 (stereo not drawn) | 0% | -14% | . | . | . | 3%
O=c1c2ccccc2nc(COc2ccccc2)n1/N=C/c1ccc(O)c(O)c1 | ? | ? | -2% | 25* | 19 | -1%
COc1ccc(-n2nnnc2SCC(=O)Nc2ccc(OC)cc2OC)cc1 | 0% | 0% | -7% | 1 | -8 | 1%
CCN(CC)S(=O)(=O)c1ccc(N2CCN(C)CC2)c(NC(=O)Nc2ccc(C)cc2)c1 | ? | 9.3µM* | -4% | 17* | 2 | 2%
CN(C)c1cccc(C(=O)NNC(=O)/C=C/c2cccs2)c1 | -1% | 10% | . | . | . | 1%

Screening data: PubChem, National Center for Advancing Translational Sciences (NCATS)
